# Source: PubChem BioAssay
# Only a selection was taken, and hits are over-represented in it overall.
# Pf Dd2 inh: blocks in vitro growth of P. falciparum Dd2; Potency, µM (titrated, usually from 28.9 µM), for the others: top-dose activity, negative = inhibition, actives largely listed as inhibitors; P. falciparum Dd2 growth, SYBR Green, 72 h; hit rate 4.3% among 120,000; active means well fitted inhibition curve with a large enough effect;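 further: plate controls were DMSO vehicle for no effect and reference drug for full effect; nearly all actives have a fitted effect of over 65% in size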
#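 Readout: SYBR Green fluorescence, 485 nm excitation, 535 nm emission, after ~16 h lysis at 37C. Before that, Dd2-infected red cells (2.5% hematocrit) grew 72 h with compound, 29 uM top final concentration.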
# Numbers without * were called inactive; i = inactive; [ ] = remark or other dose. Potency means the concentration at half of the fitted maximal effect.
SMILES,Pf Dd2 inh
CCCCOc1ccc(C2c3c(-c4ccccc4O)n[nH]c3C(=O)N2Cc2ccncc2)cc1OC (stereo not drawn),7.1µM*
CC(C)Oc1cccc(-c2nc(C(=O)NCc3ccccc3)cs2)c1,-20%
CCc1ccc(CNC(=O)Cn2c(-c3cccs3)cc3cc(F)ccc32)cc1,19%
CC(C)c1cc(C(=O)NCCc2nc(-c3cccnc3)no2)nc2ncnn12,4%
COCCNC(=O)[C@@H]1C[C@H](Oc2ccccc2)CN1C(=O)c1nn(C)c2ccccc12,-1%
COc1ccc(-c2cc(C[C@@H]3CC[C@H](O)[C@@H](CN(Cc4ccccc4OC)Cc4ccccc4OC)O3)no2)cc1,-19%
COc1cccc(CN2CCCC(NC(=O)Nc3ccccc3OC)C2)c1 (stereo not drawn),-23%
CN1CCC(Oc2ccc(NC(=O)c3ccncc3)cn2)C1 (stereo not drawn),2%
CNc1nccc(N2CCC(CC(=O)NCc3cc(OC)cc(OC)c3)CC2)n1,-19%
O=C(Nc1ncc(-c2cccc(F)c2)c2c1OCC2)c1ccncc1,i
O=C(NCc1ccccc1)N1CCC(O)(c2csc(CN3CC[C@@H](O)C3)n2)CC1,42%[44.1 µM]
Cc1noc(C)c1S(=O)(=O)N1CCC(N(CCC(C)C)C2CCOCC2)CC1,13µM*
O=C(Cn1c(=O)oc2ccccc21)N1CCC2(CC1)NCCc1c2[nH]c2ccccc12,8.9µM*
COc1ccccc1/C=C/CN1CCNC(=O)C1CC(=O)N(C)Cc1ccc(C)cc1 (stereo not drawn),-3%
O=C(NC1CCN(c2cc(-c3cccs3)[nH]n2)C1)c1ccncc1 (stereo not drawn),i
Cc1noc([C@@H]2CC(F)(F)CN2C(=O)c2ncccc2F)n1,8%
CCN1C(=O)CCN(C(C)=O)CC12CCOCC2,11%
CCc1nc2c(c(-c3ccc(Cl)cc3)n1)CN(C(=O)c1ccccc1F)CC2,-11%
COCCN1CCC(N2CCN(S(=O)(=O)c3ccc(F)cc3F)CC2)C1=O (stereo not drawn),21%
CCOC(=O)N1CCC(N[C@@H]2CC[C@@H]2NC(=O)c2cnc3cccnn23)CC1,-23%
Cc1ccc(C(=O)NCCC(=O)N2CC[C@@](C)(O)[C@@H](O)C2)cc1,12%
CC(C)(C)n1ccc(C(=O)N2CCN(c3cccc(Cl)c3)C(=O)C2)c1,-8%
COc1cc(C2c3c(-c4ccccc4O)n[nH]c3C(=O)N2CCO)ccc1OCc1ccccc1 (stereo not drawn),11µM*
COc1ccc(N2CC(C(=O)NC(C)C)NC2=O)cc1 (stereo not drawn),-12%[44.1 µM]
O=C(CCCCCn1c(=O)[nH]c2ccccc2c1=O)NCc1ccccc1,10µM*
SMILES,Pf Dd2 inh
COc1ccc(C)cc1NC(=O)C[C@H]1NC(=O)c2ccccc2NC1=O,-24%
CCOc1ccccc1C(=O)N1CCC(Oc2nccnc2N(C)C)C1 (stereo not drawn),-29%
COc1ccc(CCNC(=O)C2CCN(c3cn[nH]c(=O)c3)C2)cc1OC (stereo not drawn),-7%
COc1ccc(C(=O)N2CCc3nc(C(C)C)nc(-c4ccc(O)cc4)c3C2)cc1,8.9µM*
O=C(COc1ccccc1)N1CCC2(CC1)CC(N(Cc1ccccc1)C1CC1)CCO2 (stereo not drawn),3.2µM*
O=Cc1cccc(-c2cccc(C(F)(F)F)c2)c1,i
COc1ccc(C(=O)N2CCC3(CC2)C(OC)CN3c2cccc(F)c2)cc1 (stereo not drawn),i
CCOc1cc(=O)n2c(c1C(=O)N1CCN(c3cccc(Cl)c3)CC1)CCCC2,-10%
O=C([C@@H]1C[C@H](F)CN1C(=O)Cc1ccc(F)cc1)N1CCCCC1,66%
CC1=C[C@@H](CC#N)[C@H](C(C)C)C[C@H]1CC(=O)NC1CC1,-19%[44.1 µM]
Cc1ccc(-c2ncc(C(=O)Nc3ccc(F)c(F)c3)c(-c3ccncc3)n2)cc1,-22%
CC(C)c1ccc(C2c3c(oc4ccc(Cl)cc4c3=O)C(=O)N2CCCN2CCOCC2)cc1 (stereo not drawn),6.3µM*
Cc1ccccc1CNC(=O)c1ccc(Cn2c(SCc3ccccc3)nc3cccnc32)cc1,11µM*
O=C1OCC2(CCN([S+](=O)([O-])c3ccccc3F)C2)N1CCN1CCOCC1 (stereo not drawn),i
c1cc(-c2cc(-c3cn[nH]c3)cn3cncc23)ccn1,i
COC[C@]1(O)CCN(C(=O)c2ccc3c(c2)CCC3)CC1(C)C,-9%
O=C1NCC2(CCN(C(=O)c3ccc(C(F)(F)F)cc3)CC2)Oc2ccccc21,i
COc1cccc(CN2C(=O)OC3(CCN(Cc4c[nH]c5ccccc45)CC3)C2(C)c2cccnc2)c1 (stereo not drawn),0.79µM*
Cc1nonc1CN(C)C(=O)CC(c1ccccc1)c1ccc2c(c1)OCO2 (stereo not drawn),-10%
CC(=O)c1ccc(N2CCN(C(=O)CCCn3c(=O)[nH]c4ccsc4c3=O)CC2)cc1,i
O=C(NC1CCOC2(CCOCC2)C1)c1ccc(C(F)(F)F)cc1 (stereo not drawn),-15%
CCN(CC)Cc1nc(C2(O)CCN(CCC(C)C)CC2)cs1,16µM*
Cc1ccc(C(=O)N(CC(C)C)CC2CN(C(=O)Nc3cccc(Cl)c3)CCO2)cc1 (stereo not drawn),-26%
CCOc1ccc(NC(=O)c2sc3nc4n(c(=O)c3c2C)CCCC4)cc1,-9%
COc1ccc(-c2cc(N3CCCC(NC(=O)c4cccc(Br)c4)C3)n[nH]2)cc1 (stereo not drawn),10µM*
SMILES,Pf Dd2 inh
Cc1ccc(NC(=O)N2CCC(CCNC(=O)C3(c4ccccc4)CC3)CC2)cc1F,i
Cn1c(CNC(=O)c2cc[nH]c2C2CCCNC2)nc2ccccc21 (stereo not drawn),-4%
Cc1noc(C2CC3(CCN(C(=O)C4CC4)CC3)CN2C)n1 (stereo not drawn),-7%
Cc1cc(F)ccc1OCC(=O)c1ccc2c(c1)N(C(C)C(=O)NCc1ccc(F)cc1)C(=O)CO2 (stereo not drawn),i
CCOc1ccc2nc(N3CCC(C(=O)Nc4ccc(Br)cc4F)CC3)sc2c1,-27%
CCN(CC)CCCNC(=O)c1ccc2nc(N3CCCCC3)sc2c1,-9%
Cc1ccccc1Nc1nnc(-c2ccc(C)c(S(=O)(=O)N3CCOCC3)c2)c2ccccc12,31%
O=C(c1ccc2c(c1)N(Cc1c(F)cccc1Cl)C(=O)c1ccccc1S2)N1CCC2(CC1)OCCO2,10µM*
CCCN(CC1CC1)C(=O)c1coc(COc2ccc3sc(C)nc3c2)n1,-9%
CSc1ccc(CCNC(=O)c2ccc3c(Cl)c4c(nc3c2)CCCC4)cc1,-16%
O=C1[C@@H]2C[C@@H](CN2C(=O)C2CC2)Oc2ccccc2N1Cc1ccc(OC(F)(F)F)cc1,i
CCOC(=O)CCCOc1cccn2c(=O)c(-c3cc(C)n(-c4ccccc4C)n3)c(C)nc12,-17%
C[C@@H](NC(=O)Cc1ccccc1)c1onc(-c2ccc(Cl)cc2)c1C(=O)O,-8%[44.1 µM]
O=C([C@@H]1C[C@H](F)CN1S(=O)(=O)c1ccc(F)c(Cl)c1)N1CCc2ccccc2C1,-3%
COCCNC(=O)Cn1cccc1-c1nc(-c2ccc(OC)c(F)c2)no1,-3%
Cc1ccc(-n2c(C3CCN(C(=O)c4cc(F)ccc4F)CC3)n[nH]c2=O)cc1,i
COc1ccc(-c2nccc3c(=O)cc(N4CCOCC4)oc23)cc1OC,-4%[44.1 µM]
CCN(CC)C(=O)Cn1c(=O)cc(C)c2c(C)nn(C)c21,i
